Compound activity from PubChem BioAssay.
Nrf2 ARE act: Nrf2 pathway activation. AREc32 ARE-luciferase reporter (MCF7-derived line), luminescence, 24 h. Potency, µM (titrated, usually from 46.1 µM), most hits filed as activators. 410,000 compounds, 0.31% hits; further: nearly all actives have a fitted effect of over 65% in size
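For detection, Steady-Glo was added and plates sat 30 min at RT; before that, AREc32_Fluc cells grown overnight in OPTI-MEM/5% FBS had been treated with 23 nL compound for 24 hr at 37 deg C.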
ELG1 repair inh: blocks ELG1-dependent DNA repair in HEK293T cells. HEK293T ELG1-luciferase reporter, luminescence, 16 h; DNA damage induced by 5-fluorouridine. Potency, µM (highest dose often 46.1 µM), hits mostly inhibitors. 330,000 compounds, 2.3% hits. AID 504467; further: nearly all actives have a fitted effect of over 55% in size
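Step one: seed 2,000 cells per well. Step two: pin-transfer compound or DMSO alongside 5-fluorouridine. Step three: incubate 16 hr, 37 °C, 5% CO2. Step four: add ONE-Glo, wait 30 min, read luminescence.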
BRCA1 expr act: increases BRCA1 expression; MCF7-BRCA1-FFLuc reporter, luminescence, 48 h; response scale: scaled: vehicle 0%, 10 µM genistein 100%; Potency, µM (highest dose often 46.1 µM), hits mostly activators; 380,000 compounds, 1.1% hits; further: nearly all actives have a fitted effect of over 80% in size
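Luminescence from a BRCA1-driven firefly luciferase in MCF7 cells was read after 48 h compound exposure at 37 C. Data normalized against DMSO and a 10microM genistein activation control, then curve-fitted across the titration.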
IL2 activator: activators of IL-2; activation, % (series mostly up to about 46 µM); IL-2 activation reporter assay, cell-based qHTS; stimulated with anti-CD3/CD4/CD28 beads; in transgenic mouse T cells; 360,000 compounds, 0.065% hits; AID 652025; in the data active means activation above about 50%; inconclusive means mostly about 30% to 49%
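Unstimulated transgenic mouse T cells, 750 per well, received compound and, after 60 minutes, anti-CD3/anti-CD4 bead plus anti-CD28 stimulation. EGFP and DsRed were quantified after 18 hours.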
ELG1 FLuc counter: luciferase inhibition in cell-free luciferin readout for ELG1 hits; shares compounds with ELG1 repair inh; cell-free firefly luciferase luminescence counter-screen, ViewLux; Potency, µM (titrated, usually from 46.1 µM), usual class: inhibitors; 350 compounds, 3% hits; AID 624247
ELG1 Luc conf: confirmation of human ELG1-dependent DNA repair inhibitors; Potency, µM (titrated, usually from 46.1 µM), most hits filed as inhibitors; 670 compounds, 68% hits; HEK293T ELG1-luciferase levels, luminescence; cells co-treated with 5-fluorouridine; shares compounds with ELG1 repair inh; further: nearly all actives have a fitted effect of over 55% in size
Target sequence (Q96QE3 whole entry, looked up): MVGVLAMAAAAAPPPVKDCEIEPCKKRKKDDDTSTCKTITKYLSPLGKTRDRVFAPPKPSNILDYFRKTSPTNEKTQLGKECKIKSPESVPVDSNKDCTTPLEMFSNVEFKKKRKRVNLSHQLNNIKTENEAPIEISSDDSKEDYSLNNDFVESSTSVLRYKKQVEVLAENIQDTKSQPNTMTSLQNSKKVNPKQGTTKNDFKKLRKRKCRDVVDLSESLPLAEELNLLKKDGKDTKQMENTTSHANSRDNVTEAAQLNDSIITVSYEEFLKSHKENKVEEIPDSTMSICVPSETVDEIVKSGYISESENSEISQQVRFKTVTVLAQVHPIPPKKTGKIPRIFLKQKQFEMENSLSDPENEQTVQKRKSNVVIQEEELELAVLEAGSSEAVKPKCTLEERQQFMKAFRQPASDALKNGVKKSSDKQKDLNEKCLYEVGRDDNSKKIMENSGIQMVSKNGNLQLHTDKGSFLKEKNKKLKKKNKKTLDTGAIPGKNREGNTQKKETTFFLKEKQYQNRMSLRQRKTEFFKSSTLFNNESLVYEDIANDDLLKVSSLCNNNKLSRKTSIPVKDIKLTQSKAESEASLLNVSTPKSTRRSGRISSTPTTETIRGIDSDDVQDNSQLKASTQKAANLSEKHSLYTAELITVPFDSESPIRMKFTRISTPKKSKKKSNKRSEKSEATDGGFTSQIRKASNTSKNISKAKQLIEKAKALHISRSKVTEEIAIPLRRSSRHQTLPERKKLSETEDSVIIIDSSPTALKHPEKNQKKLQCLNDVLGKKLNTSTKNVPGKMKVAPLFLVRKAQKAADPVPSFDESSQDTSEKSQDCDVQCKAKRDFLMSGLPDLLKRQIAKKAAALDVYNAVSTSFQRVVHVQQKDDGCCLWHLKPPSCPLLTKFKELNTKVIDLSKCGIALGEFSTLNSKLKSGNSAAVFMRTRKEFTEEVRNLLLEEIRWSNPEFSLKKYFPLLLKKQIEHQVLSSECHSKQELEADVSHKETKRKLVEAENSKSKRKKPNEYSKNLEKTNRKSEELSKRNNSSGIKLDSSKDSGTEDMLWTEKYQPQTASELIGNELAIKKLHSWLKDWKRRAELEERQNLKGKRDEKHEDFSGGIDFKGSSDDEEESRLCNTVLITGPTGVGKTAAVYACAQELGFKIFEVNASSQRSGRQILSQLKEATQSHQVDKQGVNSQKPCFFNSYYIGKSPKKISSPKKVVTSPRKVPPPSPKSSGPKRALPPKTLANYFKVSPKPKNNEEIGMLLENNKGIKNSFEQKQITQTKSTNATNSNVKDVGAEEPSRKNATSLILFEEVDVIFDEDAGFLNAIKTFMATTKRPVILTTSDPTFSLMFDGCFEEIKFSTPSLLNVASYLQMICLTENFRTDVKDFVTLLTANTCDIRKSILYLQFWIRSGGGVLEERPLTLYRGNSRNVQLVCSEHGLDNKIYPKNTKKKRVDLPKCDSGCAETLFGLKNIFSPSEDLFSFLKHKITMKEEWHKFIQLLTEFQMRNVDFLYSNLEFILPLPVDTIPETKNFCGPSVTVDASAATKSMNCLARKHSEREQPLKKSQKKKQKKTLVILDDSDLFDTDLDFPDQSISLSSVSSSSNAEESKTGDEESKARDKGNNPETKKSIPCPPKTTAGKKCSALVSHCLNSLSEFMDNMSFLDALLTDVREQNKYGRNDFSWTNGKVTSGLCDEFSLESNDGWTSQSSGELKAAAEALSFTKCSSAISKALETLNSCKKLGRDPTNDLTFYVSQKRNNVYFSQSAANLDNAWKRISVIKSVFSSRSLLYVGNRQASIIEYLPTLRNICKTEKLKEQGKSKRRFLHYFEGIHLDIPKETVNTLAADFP
ELG1-Luc MMS: MMS-stimulated human ELG1 repair inhibition, confirmed | shares compounds with ELG1 repair inh | HEK293T luciferase-tagged ELG1 level, MMS stimulated | Potency, µM (series often up to 46.1 µM), hits mostly inhibitors | 670 compounds, 53% hits; further: nearly all actives have a fitted effect of over 60% in size
ELG1 5-FU: confirmation of ELG1 repair inhibitors: viability with 5FU; 670 tested, under 10 active; shares compounds with ELG1 repair inh; AID 624250; cell viability with 5-FU, ELG1-dependent repair; Potency, µM (doses to about 46.1 µM), most hits filed as cytotoxic;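 further: ELG1-luc HEK293T cells cotreated with 5-fluorouridine at 10 µM final; viability measured 16 h after compound addition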
ELG1 MMS viab: confirmation of ELG1 repair inhibitors: viability with MMS. shares compounds with ELG1 repair inh. Cell viability with MMS, ELG1-dependent DNA repair. Potency, µM (doses to about 46.1 µM), usual class: cytotoxic. 670 compounds, 33% hits. AID 624251;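 further: ELG1-luc HEK293T cells co-treated with 10 µM MMS; viability read 16 h after compound addition; nearly all actives have a fitted effect of over 60% in size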
ELG1 unstim viab: affects unstimulated cell viability, ELG1 hit counter-screen. shares compounds with ELG1 repair inh. Potency, µM (highest dose often 45.9 µM), usual class: cytotoxic. cell viability counter-screen, unstimulated, luminescence. 900 compounds, 8% hits;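 further: compound exposure lasted 16 hours before reading; nearly all actives have a fitted effect of over 55% in size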
FLuc enzyme: counter-screen for ELG1 repair inhibitors: firefly luciferase inhibition | Potency, µM (titrated, usually from 57.5 µM), most hits filed as inhibitors | shares compounds with ELG1 repair inh | purified firefly luciferase, luminescence counter-screen | 350 compounds, 10% hits
Numbers stand for hits; i = inactive; ? = inconclusive; nt = not tested or not shown. Shown are actives, neighbours in structure and some others; about 3.1% of the full set was active somewhere. Unless noted, the call rests on the fitted dose curve; in most records, active means well fitted curve in the direction sought with a large enough effect; inconclusive means small, poorly fitted or top-dose-only effect, or another doubt; inactive means no such curve, though single readings can be large; an effect the other way counts as inactive or inconclusive.

SMILES	Nrf2 ARE act	ELG1 repair inh	BRCA1 expr act	IL2 activator	ELG1 FLuc counter	ELG1 Luc conf	ELG1-Luc MMS	ELG1 5-FU	ELG1 MMS viab	ELG1 unstim viab	FLuc enzyme
CSc1ccccc1NC(=O)CN1CCN(c2ccccn2)CC1	i	i	i	i	nt	nt	nt	nt	nt	nt	nt
CSc1ccc(/C=C2\C=C(C(O)c3ccc(SC)cc3)c3ccccc32)cc1 (centres undefined)	nt	nt	i	nt	nt	nt	nt	nt	nt	nt	nt
Cc1nc(NC(=O)c2c(-c3ccccc3Cl)noc2C)sc1C	i	2.9µM	i	i	nt	?	0.5µM	?	i	i	nt
COCc1nc(-c2ccc(-c3ccc(OC)cc3)nc2OC)no1	i	?	i	i	nt	nt	nt	nt	nt	nt	nt
CC1=C(C(=O)OCc2ccc3c(c2)OCO3)C(c2ccc(Cl)cc2)NC(=O)N1 (centres undefined)	i	0.23µM	i	i	?	0.2µM	0.89µM	i	?	?	i
COc1cc(C(=O)NCc2ccccc2)cc(Br)c1OC	i	3.7µM	i	i	nt	?	i	?	i	i	nt
COCCNC(=O)c1cn(C)c2ccc(S(=O)(=O)N3CCCCC3)cc2c1=O	i	2.9µM	i	i	nt	?	?	i	i	?	nt
Cc1ccc(NC2=C/C(=N/S(=O)(=O)c3cccs3)c3ccccc3C2=O)cc1C	i	?	i	i	nt	nt	nt	nt	nt	nt	nt
COc1ccc(NC(=O)C2CCN(c3ncnc4c3nc3n4CCCCC3)CC2)cc1Cl	i	1.8µM	i	i	i	3.2µM	?	?	?	?	i
CC(/C=N/n1c(-c2ccncc2)n[nH]c1=S)=C\c1ccco1	7.1µM	2.6µM	i	i	nt	13µM	6.3µM	i	i	i	nt
CC(=O)OCC1=C[C@H]2[C@@H]3C(C)(C)[C@]3(OC(C)=O)C[C@@H](C)[C@]2(O)[C@@H]2C=C(C)C(=O)[C@@]2(O)C1	nt	nt	nt	nt	nt	nt	nt	nt	nt	?	nt
O=C(Nc1nnc(-c2ccc(F)cc2)s1)c1ccco1	i	?	2.82µM	i	nt	nt	nt	nt	nt	nt	nt
COc1cccc(CNC(=O)CCNS(=O)(=O)c2ccc3c(c2)CCCC(=O)N3)c1	i	nt	i	nt	nt	nt	nt	nt	nt	nt	nt
N#CCCN(C(=O)CSc1ccc2c(c1)OCCO2)c1ccccc1	i	i	i	i	nt	nt	nt	nt	nt	nt	nt
CCOC(=O)[C@]12CCC=C1N(Cc1cccc3ccccc13)C(=O)[C@H](CC(=O)N1CCCC1)C2	i	nt	i	i	nt	nt	nt	nt	nt	nt	nt
COc1ccc(C2=Nn3c(nnc3-c3ccncc3)SC2)cc1	i	2.3µM	i	i	i	6.3µM	?	i	i	i	i
CC(=O)NC(CC(=O)Nc1ccc(S(=O)(=O)Nc2nccs2)cc1)c1ccccc1 (centres undefined)	i	0.52µM	i	i	i	?	i	i	i	i	i
CC1=C(C(=O)OCc2ccc3c(c2)OCO3)C(c2ccc(F)cc2)NC(=O)N1 (centres undefined)	i	1.3µM	i	i	?	0.89µM	4.5µM	i	?	?	i
CCOC(=O)N1CCN(C(=O)c2cnn3c(C(F)F)cc(-c4ccc(C)cc4)nc23)CC1	i	3.7µM	i	i	nt	3.5µM	i	?	i	?	nt
Cc1cccc(Cn2cc(SCC(=O)Nc3nccs3)c3ccccc32)c1	i	?	i	i	i	nt	nt	nt	nt	i	2.9µM
COc1ccc(-c2cc(C(F)(F)F)n3nc(C(=O)Nc4cc(C)on4)cc3n2)cc1OC	i	3.7µM	i	i	nt	?	i	?	?	i	nt
CCOc1ccc2cc(C#N)c(SCC(=O)N3CCOCC3)nc2c1	i	?	?	i	i	nt	nt	nt	nt	?	i
COc1cccc(C2=NOC(C(=O)Nc3cccnc3Cl)C2)c1OC (centres undefined)	i	?	i	i	nt	nt	nt	nt	nt	nt	nt
COc1cccc2oc(-c3ccccc3)cc(=O)c12	nt	nt	nt	nt	nt	nt	nt	nt	nt	?	nt
CC1CCC(NC(=O)CN2C(=O)NC(C)(C)C2=O)CC1 (centres undefined)	i	i	i	i	i	nt	nt	nt	nt	i	i
SMILES	Nrf2 ARE act	ELG1 repair inh	BRCA1 expr act	IL2 activator	ELG1 FLuc counter	ELG1 Luc conf	ELG1-Luc MMS	ELG1 5-FU	ELG1 MMS viab	ELG1 unstim viab	FLuc enzyme
O=C(c1ccc(Cl)c(S(=O)(=O)N2CCOCC2)c1)N1CCN(c2ccccc2)CC1	i	0.082µM	i	i	i	?	i	i	i	?	i
O=C(C1=C[C@H](c2ccc3c(c2)OCO3)C[C@H](OCCCCO)O1)N1CCN(Cc2ccccc2)CC1	i	i	i	i	i	i	?	i	?	i	i
CC(C)CC(=O)Nc1ccc(Nc2ccccc2)cc1	i	i	i	i	nt	nt	nt	nt	nt	nt	nt
COc1cccc(-c2ccc(-c3noc(-c4cccs4)n3)c(OC)n2)c1	i	?	i	i	nt	nt	nt	nt	nt	nt	nt
CC(=O)n1cc([C@@H]2C=C(C(=O)N3CCN(Cc4ccc5c(c4)OCO5)CC3)O[C@H](OCCCCO)C2)c2ccccc21	i	18µM	i	i	i	?	i	i	i	?	i
O=c1[nH]c(=O)n([C@@H]2C[C@H](O)[C@H](CO)O2)cc1C(F)(F)F	nt	nt	nt	nt	i	?	i	i	?	i	i
COc1ccc(N2CCN(C(=O)CN3CCN(c4nc(-c5ccc(F)cc5)cs4)CC3)CC2)cc1	i	2.1µM	i	i	nt	14µM	4µM	i	4.4µM	?	nt
O=C(NNC(=O)c1ccccc1OCc1ccccc1)c1ccccc1O	i	?	i	i	nt	nt	nt	nt	nt	nt	nt
COc1ccc(-c2cc(C(F)F)n3ncc(C(=O)N4CCc5ccccc54)c3n2)cc1	i	0.52µM	i	i	i	4.5µM	?	?	?	i	i
Cc1cc(NC(=O)c2cnn3c(C(F)(F)F)cc(-c4ccc(Br)cc4)nc23)no1	i	15µM	i	i	i	5µM	i	?	i	i	i
Cc1ccc(NC(=O)C2CCN(c3ncnc4c3nc3n4CCCCC3)CC2)cc1Cl	i	2.3µM	i	i	i	10µM	18µM	?	i	?	i
O=C(CCCOc1ccccc1)Nc1ccc(Br)cc1	i	nt	i	i	nt	nt	nt	nt	nt	nt	nt
O=c1oc(CCCO)cc2ccc(C#Cc3cccnc3)cc12	i	?	?	i	nt	nt	nt	nt	nt	nt	nt
O=C(Nc1c(F)cc(F)cc1Br)c1cc(S(=O)(=O)N2CCN(c3ccccn3)CC2)ccc1F	i	?	i	i	nt	nt	nt	nt	nt	nt	nt
CN(C)c1ccc(/C=C\C=C/c2ccnc3ccccc23)cc1	nt	nt	i	nt	nt	nt	nt	nt	nt	nt	nt
